Counter-ions that a name gives are not always drawn. ± gives the standard deviation of the averaged measurements.

For test [1], the system named is Saccharomyces cerevisiae BY4741 SeMeCo community. Nature of the test: mean cell size (pixel area) (pixels); higher = larger cells. The conditions noted are these: 10 µM; 24 h; SM minimal medium. Summed up: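 Mean cell pixel area per well was determined by automated confocal microscopy with Harmony analysis of paraformaldehyde-fixed cells. The cells, a Saccharomyces cerevisiae BY4741 community of four plasmids that each complement one auxotrophy and carry a fluorescent marker, were incubated for 24 h with drug at a final 10 µM in SM medium in 384-well plates. Numbers are averaged over 3 replicates. Same SeMeCo high-content imaging drug screen: Selleck FDA-approved drugs at 10 µM, 24 h in SM medium, 384-well plates, 3 replicates.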

The test system is the same in test [2]. Kind of test: z-score of prototroph abundance vs DMSO median; higher = larger share of this subpopulation than in DMSO controls. Conditions: 10 µM; 24 h; SM minimal medium; subpopulation (auxotrophy): Prototroph. Summed up: (§1)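 Cells of a Saccharomyces cerevisiae BY4741 community, carrying four plasmids that each restored one auxotrophy and encoded a distinct fluorescent protein, were pre-grown overnight to OD600 1.0 and diluted to 0.3. A 70 µl volume was added to 384-well plates acoustically predosed with library drugs (10 µM final) and grown 24 h in minimal SM medium. After paraformaldehyde fixation, automated confocal microscopy was used, with single-auxotroph fluorescent strains for thresholds and autofluorescence correction. The abundance of each subpopulation was scored as a z-score against the vehicle-well median.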

Test [3] has the same test system. Nature of the test: z-score of subpopulation abundance vs DMSO median, subpopulation auxotrophic for M; higher = larger share of this subpopulation than in DMSO controls. Conditions: 10 µM; 24 h; SM minimal medium; subpopulation (auxotrophy): M. Summed up:
as §1

The test system is the same in test [4]. Kind of test: z-score of subpopulation abundance vs DMSO median, subpopulation auxotrophic for L; higher = larger share of this subpopulation than in DMSO controls. Conditions: 10 µM; 24 h; SM minimal medium; subpopulation (auxotrophy): L. Summed up:
as §1

For test [5] the test system is unchanged. Nature of the test: z-score of subpopulation abundance vs DMSO median, subpopulation auxotrophic for U; higher = larger share of this subpopulation than in DMSO controls. Conditions: 10 µM; 24 h; SM minimal medium; subpopulation (auxotrophy): U. Summed up: as §1
Test [6] shares this test system. Kind of test: z-score of subpopulation abundance vs DMSO median, subpopulation auxotrophic for LU; higher = larger share of this subpopulation than in DMSO controls. Conditions: 10 µM; 24 h; SM minimal medium; subpopulation (auxotrophy): LU. Summed up: as §1
The test system is the same in test [7]. Kind of test: z-score of subpopulation abundance vs DMSO median, subpopulation auxotrophic for LM; higher = larger share of this subpopulation than in DMSO controls. Conditions: 10 µM; 24 h; SM minimal medium; subpopulation (auxotrophy): LM. Summed up:
as §1

Test [8] shares this test system. Nature of the test: z-score of subpopulation abundance vs DMSO median, subpopulation auxotrophic for HM; higher = larger share of this subpopulation than in DMSO controls. The conditions noted are these: 10 µM; 24 h; SM minimal medium; subpopulation (auxotrophy): HM. Summed up:
as §1

Test [9] has the same test system. Nature of the test: z-score of subpopulation abundance vs DMSO median, subpopulation auxotrophic for UM; higher = larger share of this subpopulation than in DMSO controls. The conditions noted are these: 10 µM; 24 h; SM minimal medium; subpopulation (auxotrophy): UM. The gist of the method: as §1
The test system is the same in test [10]. Nature of the test: z-score of subpopulation abundance vs DMSO median, subpopulation auxotrophic for HL; higher = larger share of this subpopulation than in DMSO controls. The conditions noted are these: 10 µM; 24 h; SM minimal medium; subpopulation (auxotrophy): HL. Summed up: as §1
Test [11] shares this test system. Nature of the test: z-score of subpopulation abundance vs DMSO median, subpopulation auxotrophic for HLU; higher = larger share of this subpopulation than in DMSO controls. The conditions noted are these: 10 µM; 24 h; SM minimal medium; subpopulation (auxotrophy): HLU. Summed up:
as §1

Test [12] shares this test system. Kind of test: z-score of subpopulation abundance vs DMSO median, subpopulation auxotrophic for HLM; higher = larger share of this subpopulation than in DMSO controls. The conditions noted are these: 10 µM; 24 h; SM minimal medium; subpopulation (auxotrophy): HLM. Summed up:
as §1

For test [13] the test system is unchanged. Nature of the test: z-score of subpopulation abundance vs DMSO median, subpopulation auxotrophic for HUM; higher = larger share of this subpopulation than in DMSO controls. The conditions noted are these: 10 µM; 24 h; SM minimal medium; subpopulation (auxotrophy): HUM. Summed up:
as §1

The test system is the same in test [14]. Kind of test: z-score of subpopulation abundance vs DMSO median, subpopulation auxotrophic for LUM; higher = larger share of this subpopulation than in DMSO controls. The conditions noted are these: 10 µM; 24 h; SM minimal medium; subpopulation (auxotrophy): LUM. Summed up: as §1
The test system is the same in test [15]. Nature of the test: z-score of subpopulation abundance vs DMSO median, subpopulation auxotrophic for H; higher = larger share of this subpopulation than in DMSO controls. The conditions noted are these: 10 µM; 24 h; SM minimal medium; subpopulation (auxotrophy): H. Summed up: as §1
Test [16] shares this test system. Kind of test: z-score of subpopulation abundance vs DMSO median, subpopulation auxotrophic for HU; higher = larger share of this subpopulation than in DMSO controls. Conditions: 10 µM; 24 h; SM minimal medium; subpopulation (auxotrophy): HU. Summed up:
as §1

For test [17] the test system is unchanged. Kind of test: z-score of subpopulation abundance vs DMSO median, subpopulation auxotrophic for HLUM; higher = larger share of this subpopulation than in DMSO controls. The conditions noted are these: 10 µM; 24 h; SM minimal medium; subpopulation (auxotrophy): HLUM. The gist of the method: as §1

Regarding `O=C(N[C@H](CO)[C@H](O)c1ccc([N+](=O)[O-])cc1)C(Cl)Cl` [Chloramphenicol], the mean cell size in test [1] was found to be 12.5 ± 0.17. In addition, the “z-score of prototroph abundance” value in test [2] was -0.39. In addition, the “z-score of subpopulation abundance” value in test [3] was 0.86; in test [4], 0.12; in test [5], -0.21; in test [6] it was -0.22; in test [7], 0.1; in [8], -0.25. For the same compound, the “z-score of subpopulation abundance” value in test [9] is -0.39; in test [10], 0.18; in test [11], -0.24; in test [12] it was 0.01; in test [13], 0.42; in test [14], 0.23.

`Cc1ncc([N+](=O)[O-])n1CCO` [Metronidazole] returned a mean cell size in [1] of 12.4 ± 0.12. Also, in [2], the “z-score of prototroph abundance” value amounted to 0.23. For the same compound, the “z-score of subpopulation abundance” value was 0.32 in test [3]; 0.11 in [4]; -0.5 in test [5]; 0.44 in test [15]; -0.37 in test [6]; 0.12 in [7]. Moreover, the “z-score of subpopulation abundance” value is -0.42 in test [8]; -0.62 in test [9]; -0.42 in [10]; 0.18 in [11]; -0.7 in [12]; 0.09 in [13]. Also, the “z-score of subpopulation abundance” value in test [14] was -0.37.

`CC[C@H]1OC(=O)[C@H](C)[C@@H](O[C@H]2C[C@@](C)(OC)[C@@H](O)[C@H](C)O2)[C@H](C)[C@@H](O[C@@H]2O[C@H](C)C[C@H](N(C)C)[C@H]2O)[C@](C)(O)C[C@@H](C)C(=O)[C@H](C)[C@H]2OC(=O)O[C@@]21C` [Erythromycin Cyclocarbonate] registered a mean cell size in test [1] of 12.19 ± 0.065. The “z-score of prototroph abundance” value in test [2] is -1.17. In addition, the “z-score of subpopulation abundance” value in [3] was -0.28; in test [4] it was 1.01; in test [15] it was 2.08; in [6] it was 0.04; in test [7] it was 0.55; in test [8], 0.9. The “z-score of subpopulation abundance” value in test [16] was found to be 0.76; in test [9] it was 0.58; in test [10] it was 1.2; in test [11], 0.3; in [12], 0.52; in [13] it was 0.96. Also, the “z-score of subpopulation abundance” value in test [14] was 0.8.

`CNS(=O)(=O)CCc1ccc2[nH]cc(C3CCN(C)CC3)c2c1` [Naratriptan HCl] returned a mean cell size in test [1] of 12.4 ± 0.17. In addition, the “z-score of prototroph abundance” value in test [2] was 0.15. Moreover, the “z-score of subpopulation abundance” value in test [3] was 0.48; in test [4], -0.79; in test [5], 0.55; in test [6], 0.2; in test [7], 0.06; in test [16], 0.27. In addition, the “z-score of subpopulation abundance” value was -0.28 in [10]; -0.03 in test [11]; -0.19 in test [12]; -0.27 in test [13]; -0.24 in test [14]; -0.77 in test [17].

Compound `C[N+]1(C)CCC(=C(c2ccccc2)c2ccccc2)CC1` [Diphemanil Methylsulfate] displayed a mean cell size in [1] of 12.6 ± 0.23. Besides, the “z-score of prototroph abundance” value in [2] was -0.15. The “z-score of subpopulation abundance” value was 1.5 in [3]; -0.56 in test [4]; -0.27 in test [15]; -0.26 in test [6]; 0.34 in test [7]; 0.58 in [8]. Moreover, the “z-score of subpopulation abundance” value in test [16] was -0.13; in test [9], 0.25; in [10], -0.17; in test [11], -0.19; in test [12], -0.02; in [13] it was 0.68. Also, the “z-score of subpopulation abundance” value in test [14] is 0.41.

Regarding `N#Cc1ccc(Oc2ccc3c(c2)COB3O)cc1` [Crisaborole (AN2728)], the mean cell size in [1] is 12.3 ± 0.19. Further, the “z-score of prototroph abundance” value in [2] is -3.53. Moreover, the “z-score of subpopulation abundance” value was -1.21 in [3]; 2.57 in test [4]; 0.49 in test [5]; 7.63 in test [15]; 4.21 in [6]; 2.61 in test [7]. Further, the “z-score of subpopulation abundance” value in test [8] was 0.93; in test [9], -0.21; in [10] it was 5.69; in test [11], 6.18; in test [12] it was 3.78; in test [13] it was 1.2.

In [1], `Cc1cc(C)nc(O)n1.O=C(Nc1ccc([N+](=O)[O-])cc1)Nc1ccc([N+](=O)[O-])cc1` [Nicarbazin] yielded a mean cell size of 12.4 ± 0.18. Besides, in test [2], the “z-score of prototroph abundance” value was 0.74. For the same compound, the “z-score of subpopulation abundance” value was -0.21 in test [3]; -0.96 in test [4]; 0.5 in [5]; -0.25 in test [15]; 0.22 in [6]; -1.07 in test [7]. The “z-score of subpopulation abundance” value is -0.22 in test [16]; -0.4 in [9]; -1.2 in test [10]; -0.28 in test [11]; -0.49 in test [12]; -0.86 in test [13]. The “z-score of subpopulation abundance” value was -0.52 in test [14] and -0.56 in [17].

The values above are taken from the supplement of paper PMC8975748.
